ERp5 block: inhibitors of human ERp5; Q15084; ERp5 insulin aggregation, absorbance 650 nm, 90 min; inhibition, % at 9.99 µM; 350,000 tested, 0.05% active;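 active = mean replicate inhibition above about 25%, with every replicate also reaching it, limit read from the data, passing the limit was not always enough; inconclusive = only one of those two criteria met; inactive = neither criterion met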
SIRT5 inh: blocks human SIRT5 desuccinylation of peptide | Q9NXA8 | Purified SirT5, succinyl-peptide AMC, trypsin-coupled fluorescence | inhibition, % at 15 µM | 330,000 tested, 1.1% active | AID 652115; in the data active = inhibition above about 15%; inconclusive = no clear call, values can overlap the other calls
HDAC3 inh: inhibitors of human histone deacetylase 3; O15379; recombinant HDAC3, fluorogenic peptide/trypsin coupled, fluorescence; inhibition, % at 8.3 µM; 320,000 tested, 0.15% active; AID 2718; in the data active = inhibition above about 26%, passing the limit was not always enough; inconclusive = no clear call, values can overlap the other calls
Target sequence (O15379 whole entry, looked up): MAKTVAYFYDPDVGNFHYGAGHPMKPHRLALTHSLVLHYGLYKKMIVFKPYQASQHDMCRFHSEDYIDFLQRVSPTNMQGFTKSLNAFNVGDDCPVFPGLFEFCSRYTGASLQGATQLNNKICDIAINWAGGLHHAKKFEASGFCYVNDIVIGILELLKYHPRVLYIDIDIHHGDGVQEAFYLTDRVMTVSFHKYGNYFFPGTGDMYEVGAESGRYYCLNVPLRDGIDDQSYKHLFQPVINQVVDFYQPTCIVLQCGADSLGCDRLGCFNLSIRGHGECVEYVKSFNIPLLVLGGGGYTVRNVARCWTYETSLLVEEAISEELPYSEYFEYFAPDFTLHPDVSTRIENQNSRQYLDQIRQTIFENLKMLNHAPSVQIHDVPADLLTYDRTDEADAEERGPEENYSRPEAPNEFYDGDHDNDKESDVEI
ERAP1 inh: ERAP1 (human) enzyme inhibition. Q9NZ08. recombinant ERAP1, Leu-AMC fluorescence, 60 min. inhibition, % at 10.7 µM. 340,000 tested, 0.15% active. AID 652197;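 active = mean replicate inhibition of at least 30%, or all replicates individually reaching that 30% level; inactive = mean below 30% and not every replicate reaching it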;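 note: 0% = neutral control wells and 100% = L-leucinethiol positive control wells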
PDI inh: blocks human protein disulfide isomerase activity; 350,000 tested, 0.052% active; inhibition, % at 10 µM; PDI insulin aggregation turbidity, A650, 90 min; P07237;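 active = mean inhibition across replicates of 30% or more, whatever share of single replicates reach that level; inconclusive = mean inhibition below 30% while every single replicate reaches 30%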
An asterisk follows results filed as active; ? = inconclusive; . = no result given; ! = not confirmed by another sample. Shown is part of a subset that was picked to be rich in hits.

SMILES | ERp5 block | SIRT5 inh | HDAC3 inh | ERAP1 inh | PDI inh
Clc1ccc2c(c1)C(OC1CN3CCC1CC3)c1ccccc1CS2 (stereo not given) | -3.3 | 0.4 | 1.6 | -2.9 | 1.7
COc1ccc(F)cc1C(=O)C1CCCN(Cc2ccc(O)cc2)C1 (stereo not given) | 1.0 | 17.4* | -0.4 | 1.5 | -0.2
CN1C(=O)C(=Cc2ccccc2OCc2ccc(Cl)cc2)C(=O)N(C)C1=O | -0.4 | 112.2* | -1.2 | 2.4 | 4.8
O=C1C(=O)c2cccc3cccc1c23 | -2.5 | -7.3 | 3.6 | 0.2 | 1.4
COC(=O)[C@H]1[C@H](CO)[C@H]2Cn3c(ccc(-c4ccncc4)c3=O)[C@@H]1N2CCc1ccccc1 | 0.2 | 0.5 | . | 0.6 | .
O=C1NC(=O)N(Cc2ccco2)C(=O)/C1=C/C=C/c1ccco1 | 7.6 | 15.3* | 20.4 | 2.3 | -2.3
COc1ccc(-n2c(-c3ccccc3Br)nc3ccccc3c2=O)cc1 | -0.9 | 35.0* | -9.3 | -2.7 | -15.0
O=C(Cc1ccccn1)N1CC2(C1)[C@H](c1ccccc1)[C@@H](CO)N2Cc1ccccn1 | -0.8 | 1.6 | . | -2.4 | .
O=C(Cc1cccnc1)N1CCCCN2[C@H](CO)[C@@H](c3ccc(C#CC4CC4)cc3)[C@H]2C1 | 0.6 | 0.1 | . | 2.3 | .
Cc1ccc(N2Cc3ccccc3C2=N)cc1[N+](=O)[O-] | -0.5 | 25.5* | 2.4 | -2.6 | 1.5
CCOC(=O)[C@@H]1[C@@H]2NC(=S)N(C)[C@@]1(C)Oc1ccccc12 | -1.0 | -0.3 | . | -0.7 | .
CC1=CC(=O)OC2CC3OC4C[C@@H](C)C5OC6CC7O[C@]8(C)C/C=C\C9OC%10CC%11OC(CC(C)C%12OCCO%12)CC(O)[C@]%11(C)OC%10CC9OC8C[C@]7(C)O[C@]6(C)CCC5OC4C[C@]3(C)OC12 (stereo not given in full) | . | . | 5.8 | . | -6.0
C[N+]1(C)CCc2cc3c(cc2[C@H]1[C@@H]1OC(=O)c2c1ccc1c2OCO1)OCO3 | -0.1 | 0.7 | ? | 52.6*! | 2.0
O=C(CCN1CCCCC1)Nc1ccc(Cl)cc1C(=O)c1ccccc1 | -0.2 | -1.4 | -0.4 | 1.9 | -65.9
Clc1cccc(CNCCc2c[nH]c3ccccc23)c1 | 0.7 | -8.9 | -1.9 | -0.5 | 0.5
CCOC(=O)[C@]12Cc3c(cc(OC)c(OC)c3OC)[C@H]1N(C1CCCCC1)C(=O)c1ccccc12 | 2.7 | 20.3* | . | 18.4 | .
COC(=O)[C@H]1[C@H](CO)[C@H]2Cn3c(ccc(C4=CCCCC4)c3=O)[C@@H]1N2CC1CCCCC1 | 5.2 | -6.2 | . | 4.2 | .
CCN(CC)C(=O)c1ccc(NC(=O)COc2ccccc2F)cc1 | 6.4 | 20.8* | -0.4 | -1.0 | -4.3
N#CC1=C(N)Oc2c(c(=O)sc3ccccc23)C1c1ccncc1 (stereo not given) | -3.3 | 15.8* | -2.6 | -0.5 | -3.0
O=C(Cc1cccnc1)N1CCCCN2[C@@H](CO)[C@@H](c3ccc(C#CC4CC4)cc3)[C@@H]2C1 | 1.1 | -0.1 | . | 0.0 | .
C[N+](C)(C)CC1CCCC1=O (stereo not given) | 1.8 | . | . | 79.6* | 0.0
O=C1NC(=O)N(Cc2ccccc2)C(=O)/C1=C\C=C\c1ccco1 | 6.0 | 5.9 | 4.8 | 15.9 | -6.9
Cc1ccc(/C=C2\C(=O)NC(=O)N(Cc3ccccc3Cl)C2=O)o1 | 2.1 | -3.2 | 6.9 | 49.9* | 1.0
CCN(CCCl)c1cc(CN(C)C)cc(NC(=O)c2ccc(C(=O)Nc3cc(CN(C)C)cc(N(CC)CCCl)c3)cc2)c1 | 1.0 | -6.2 | . | 48.9* | 10.5
CCC(=NCc1cccnc1)c1c(O)n(-c2ccccc2C)c(=O)[nH]c1=O | 2.6 | 0.6 | -1.1 | -2.7 | 9.4
SMILES | ERp5 block | SIRT5 inh | HDAC3 inh | ERAP1 inh | PDI inh
CN1CCN(c2ccc(S(=O)(=O)C(F)(F)F)cc2[N+](=O)[O-])CC1 | 4.5 | 20.5* | 1.4 | 1.2 | -20.4
COc1cc2c(cc1OC)C(C1c3cc4c(cc3CCN1C)OCO4)OC2=O (stereo not given) | 1.3 | -4.2 | 9.1 | 0.1 | -32.0
CC(=NCc1cccnc1)c1c(O)n(-c2ccccc2C)c(=O)[nH]c1=O | 0.7 | 27.2* | 2.7 | 0.9 | -5.1
CN1CCN(CCOC2c3ccccc3CSc3ccc(Cl)cc32)CC1 (stereo not given) | . | . | 0.3 | . | 31.9*
CN(C)c1cccc(CN2CCN(c3ccccc3)CC2)c1 | 1.7 | 15.4* | . | 13.9 | .
COC(=O)[C@@H]1[C@@H](CO)[C@@H]2Cn3c(ccc(/C=C/c4ccccc4)c3=O)[C@H]1N2C(=O)C1CC1 | -1.5 | -102.7 | . | -1.7 | .
COC(=O)[C@@H]1[C@@H](CO)[C@@H]2Cn3c(ccc(-c4ccc(F)cc4)c3=O)[C@H]1N2C(=O)c1ccccc1F | 2.2 | -12.9 | . | 5.6 | .
COc1cccc(CC(=O)N(C)C2CCCN(Cc3ccccc3F)C2)c1 (stereo not given) | 2.8 | 18.3* | 4.3 | -0.7 | 0.2
C=C(CC1CC(O)[C@]2(C)OC3CC4OC5C[C@]6(C)O[C@]7(C)CCC8OC9C[C@]%10(C)OC%11C(C)=CC(=O)OC%11CC%10OC9C[C@@H](C)C8OC7CC6O[C@]5(C)C/C=C\C4OC3CC2O1)C(=O)O (stereo not given in full) | -3.6 | -7.4 | -1.8 | 51.4* | -4.0
O=C1C(=O)c2ccccc2-c2ccccc21 | 3.8 | -0.9 | 3.8 | 0.5 | 166.9*
O=C(CN1CCCC1)Nc1ccc(Cl)cc1C(=O)c1ccccc1 | -11.3 | 15.1* | -0.3 | 0.7 | -1.2
Cc1ccccc1-c1ccc([C@H]2[C@@H](CO)N3CCCCN(C(=O)Cc4ccccn4)C[C@@H]23)cc1 | -2.1 | 1.9 | . | 2.2 | .
Cc1nc2c(=O)n(C)c(=O)nc-2n(C)n1 | . | . | -3.8 | . | 189.0*
COc1ccc(OC)c(CC(=O)N(C)C2CCCN(Cc3ccccc3F)C2)c1 (stereo not given) | -1.1 | -0.2 | 7.1 | -0.4 | -1.0
COC(=O)[C@@H]1[C@@H](CO)[C@@H]2Cn3c(ccc(C4=CCCC4)c3=O)[C@H]1N2CC1CCCCC1 | 1.5 | 3.7 | . | -3.5 | .
CN1CCN(c2ccc(S(C)(=O)=O)cc2[N+](=O)[O-])CC1 | 5.5 | 0.3 | -3.2 | 2.7 | 2.0
OCCNCCc1c[nH]c2ccc(OCc3ccccc3)cc12 | 2.0 | 19.9* | 8.9 | -1.8 | 2.9
C[C@@H]1CN([C@@H](C)CO)C(=O)c2c(c3ccccc3n2C)-c2ccccc2CO[C@H]1CN(C)C(=O)Oc1ccccc1 | -4.0 | 2.9 | . | -4.0 | .
CCCN1[C@@H]2c3ccc(-c4ccc(F)cc4)c(=O)n3C[C@H]1[C@H](CO)[C@H]2C(=O)OC | -4.3 | -0.6 | . | 0.3 | .
CSc1ccc(CNC2CN3CCC2CC3)cc1 (stereo not given) | 1.9 | 28.8* | 2.8 | -1.3 | -3.4
c1ccc(CN2CCN(Cc3ccc4ccccc4c3)CC2)cc1 | -0.1 | 5.0 | -1.4 | 1.0 | -1.0
COC(=O)[C@@H]1[C@@H](CO)[C@@H]2Cn3c(ccc(-c4cncnc4)c3=O)[C@H]1N2S(=O)(=O)c1ccccc1C | -0.6 | -41.4 | . | 2.0 | .
N#CC1=C(N)Oc2c(c(=O)oc3ccccc23)C1c1cccnc1 (stereo not given) | . | . | -4.0 | . | 3.1

Bioassay records as filed in PubChem.
